CYP2C19 act: increases human CYP2C19 enzyme activity. P33261. recombinant CYP2C19, luciferin-H EGE luminescence; hits give high values; 0 = fully inhibited enzyme, 1 = untreated enzyme. activation factor at 5 µM. 96,000 tested, under 10 active;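 active = activation factor of at least 2 at 5 µM in the primary screen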
Target sequence (P33261 whole entry, looked up): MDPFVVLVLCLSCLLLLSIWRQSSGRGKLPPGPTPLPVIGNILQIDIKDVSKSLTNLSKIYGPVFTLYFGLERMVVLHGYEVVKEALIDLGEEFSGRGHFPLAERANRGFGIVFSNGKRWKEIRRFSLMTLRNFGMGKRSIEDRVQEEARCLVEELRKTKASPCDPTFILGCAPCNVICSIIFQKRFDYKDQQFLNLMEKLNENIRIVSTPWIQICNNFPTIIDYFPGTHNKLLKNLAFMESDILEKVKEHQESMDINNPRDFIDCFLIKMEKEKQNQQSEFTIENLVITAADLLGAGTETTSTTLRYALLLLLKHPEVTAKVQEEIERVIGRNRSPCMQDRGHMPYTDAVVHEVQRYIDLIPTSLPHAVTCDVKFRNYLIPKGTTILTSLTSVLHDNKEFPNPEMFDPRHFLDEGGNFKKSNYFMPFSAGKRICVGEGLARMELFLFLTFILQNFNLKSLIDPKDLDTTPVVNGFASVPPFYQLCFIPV
CYP2C9 inhib: blocks human cytochrome P450 2C9; P11712; CYP2C9 Supersomes, luciferin-H conversion, luminescence; inhibition, % at 5 µM; 96,000 tested, 20% active;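 active = blocking of liver enzyme CYP2C9 beyond about 50% at 5 µM, limit read from the data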
PLAP act: activates human placental alkaline phosphatase. purified PLAP enzyme, luminescent substrate read-out; hits give high values. activation fold at 20 µM. 96,000 tested, 1.2% active; in the data active = activation fold above about 2
CYP2C19 inh: inhibitors of human CYP2C19; 96,000 tested, 21% active; CYP2C19 Supersomes, luciferin-H EGE luminescence, 30 min; AID 778; inhibition, % at 5 µM; P33261;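 active = CYP2C19 inhibition above a set limit at 5 µM in the primary screen, cut at about 50% in these data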
CYP2C9 act: increases human cytochrome P450 2C9 activity. P11712. recombinant CYP2C9, luciferin-H conversion, luminescence; hits give high values; factor 1 = untreated enzyme, 0 = blocked. activation factor at 5 µM. 96,000 tested, 1.4% active. AID 1024;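 active = activation factor of 2 or more for CYP2C9 at a 5 µM dose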
Of the large screens only hits and unclear results are named; the others gave an inactive call; ! = not confirmed by another sample. Rows were chosen to be rich in hits. Some 31% of all compounds tested hit in one or more screens of this group.

COC(=O)Cn1c(=O)sc2ccccc21	none
CC(=O)C1CCN(Cc2ccccc2)CC1	none
CN(CC(=O)NC1CCCCCC1)S(=O)(=O)c1ccc2c(c1)n(C)c(=O)c(=O)n2C	none
CCOc1ccc(-c2nnc3ccc(SCC(=O)NCc4ccco4)nn23)cc1	none
COc1ccc(-n2nnnc2SCC(=O)Nc2nc3c(s2)CCCC3)cc1	none
O=C(CNS(=O)(=O)c1ccccc1)Nc1ccc(C(F)(F)F)cc1	CYP2C19 inh 51
O=C(Nc1nc(-c2ccco2)c(-c2ccco2)s1)C1CC(=O)N(c2ccc3c(c2)OCCO3)C1 (centres undefined)	CYP2C9 inhib 94, CYP2C19 inh 71
COc1ccccc1CNc1cc(CSc2ccc(Cl)cc2)nc(C)n1	CYP2C9 inhib 94.4, PLAP act 2, CYP2C19 inh 91.0
CCCN(Cc1cc2cc(C)ccc2[nH]c1=O)S(C)(=O)=O	CYP2C9 inhib 73, CYP2C19 inh 88
CCOc1ccc(-c2nc(CSc3nncs3)cs2)cc1OC	CYP2C19 inh 53
CCOC(=O)C(C)n1cnc2c(nnn2Cc2ccc(Cl)cc2)c1=O (centres undefined)	CYP2C9 act 2.5
CCc1cc2c(NCCO)ncnc2s1	none
Cc1ccc(-c2noc(CCC(=O)NCCN3CCc4ccccc4C3)n2)cc1	CYP2C9 inhib 72, CYP2C19 inh 84
O=C(/C=C/c1ncc(C(F)(F)F)cc1Cl)OCc1ccccc1	none
CCOC(=O)c1c(C)oc2ccc(OC(=O)N3CCOCC3)cc12	none
CN(Cc1ccccc1)C(=O)Cn1c(=O)oc2cc(S(=O)(=O)N3CCCC3)ccc21	CYP2C9 inhib 65
CC(C)c1ccc(CN(C(=O)c2cc3ccccc3oc2=O)C2CCS(=O)(=O)C2)cc1 (centres undefined)	CYP2C9 inhib 62.5
COc1cc(CCC(=O)N2CCN(S(=O)(=O)c3ccc(C)c(C)c3)CC2)cc(OC)c1OC	CYP2C19 inh 55.5
Oc1ccccc1N1CCN(c2ncccn2)CC1	CYP2C9 inhib 86.0, CYP2C19 inh 83.6
CCn1c(C)c(CCC(=O)O)c(=O)n2nc(-c3ccccc3OC)cc12	none
CCOc1ccc(C2C(C(=O)Nc3ccc(F)cc3)=C(C)Nc3nc(CCCO)nn32)cc1 (centres undefined)	CYP2C9 inhib 62
CC1CCCCN1C(=O)Cn1c(=O)n(CCC(=O)NCc2ccco2)c(=O)c2sccc21 (centres undefined)	none
C/C(=C\C(=O)O)C12CC3CC(CC(C3)C1)C2	none
COC(=O)Cc1ccc(NC(=S)NCCCO)cc1	none
CC(=O)Nc1ccc(S(=O)(=O)NCC(=O)OCC(=O)N2CCc3ccccc32)cc1	CYP2C9 inhib 71
CCOC(=O)C(C)On1c(-c2cccc(Cl)c2)nc2ccc([N+](=O)[O-])cc21 (centres undefined)	CYP2C9 inhib 89, CYP2C19 inh 88
CCc1nc(NC2CCCCC2)c(C#N)c2c1COC(C)(C)C2	none
CCn1ncc(/C=N\NC(=O)c2cc(-c3ccc(C)cc3C)nc3ccccc23)c1C	CYP2C9 inhib 97, CYP2C19 inh 90
COc1cccc(-n2c(SCC(=O)NCCc3ccccc3)nnc2-c2ccoc2C)c1	CYP2C9 inhib 88, CYP2C19 inh 98
COc1ccc(C2=C(CN(C)C)C(c3ccccc3)c3ccccc3O2)cc1 (centres undefined)	CYP2C9 inhib 76.9!, CYP2C19 inh 67.9!
CCOc1ccc2nc3c(cc2c1)CN(CCOC)C(=NCCOC)S3	none
Cc1cccc(N2CCN(C(=O)c3cc4ccccc4oc3=O)CC2)c1C	none
Cc1onc(-c2ccccc2)c1C(=O)NC(C)C	none
c1ccc(CSc2nnc(NC3=NCCCCC3)s2)cc1	CYP2C19 inh 68
CCOC(=O)Cn1c(C)c(C#N)c2ccccc21	CYP2C9 inhib 50, CYP2C19 inh 57
CCCn1cnc2sc(C(N)=O)c(C)c2c1=O	none
Cc1ccc(C2C(C#N)=C(N)SC(N)=C2C#N)c(C)c1	CYP2C19 inh 54
Cc1ccc(S(=O)(=O)NC2CCCC2)cc1C	none
CCOc1ccc(-c2nc(CSCC(=O)NCc3ccco3)c(C)o2)cc1	CYP2C9 inhib 75.9, CYP2C19 inh 67.2
COc1cccc(CNC(=O)c2cc3c(C)nc4ccccc4c3o2)c1	none
C=C(C)C1CC=C(C)/C(=N/NC(=O)CNc2ccc(OCC)cc2)C1 (centres undefined)	none
Cc1cccc(-n2c(SCC(=O)NCc3ccco3)nc3ccccc3c2=O)c1	none
Cn1cnc2cc(OC(=O)c3ccccc3)ccc21	none
O=c1cc(-c2ccccc2)nc2nc(SCc3ccccc3)[nH]n12	CYP2C9 inhib 90
CCOc1nc2c(c(=O)n(C)c(=O)n2C)n1Cc1ccccc1Cl	none
CCOC(=O)CN1NC2(CCC(C)CC2)NC1=S (centres undefined)	CYP2C19 inh 61.4
Cc1onc(-c2ccccc2Cl)c1C(=O)N1CC(C)OC(C)C1 (centres undefined)	none
Fc1ccc(C(c2nnnn2Cc2cccs2)N2CCN(C3CCCC3)CC2)cc1 (centres undefined)	CYP2C19 inh 79.8
COc1ccc(NC(=O)C2CCCCN2CC(=O)OCc2ccccc2)cc1OC (centres undefined)	CYP2C9 inhib 62, CYP2C19 inh 67
COCCCNC(=O)Cn1nc(-c2ccc(C)cc2)ccc1=O	none
COc1ccc(N=Nc2nc3ccc(Br)cc3n2C)cc1	none
CCC(c1nnnn1Cc1ccco1)N(Cc1ccccc1OC)Cc1cc2cc(C)ccc2[nH]c1=O (centres undefined)	CYP2C9 inhib 51
CCc1ccccc1N1CCN(S(=O)(=O)c2cc(OC)ccc2OC)CC1	CYP2C9 inhib 99, CYP2C19 inh 100
Cc1ccc(-n2c(SCC(=O)Nc3cc(C)on3)nc3c(c2=O)SC(C)C3)cc1 (centres undefined)	none
Cc1cc2oc(=O)cc(CSc3nc(N)cc(N)n3)c2cc1C	none
COc1ccc(C(=O)NCC(=O)OCC(=O)N2CC(C)CC(C)C2)cc1 (centres undefined)	CYP2C9 inhib 66
CCC(C)NS(=O)(=O)c1ccc(OCC(=O)Nc2ccc3c(c2)OCCO3)cc1 (centres undefined)	CYP2C9 inhib 60
Cc1cc(C(=O)CSc2nc3ccccc3[nH]2)c(C)n1CC1CCCO1 (centres undefined)	CYP2C9 inhib 56, CYP2C19 inh 54
COc1ccc(C(=O)Nn2c(SCC(=O)NCc3ccccc3)nc3ccccc3c2=O)cc1	CYP2C9 inhib 74
Cc1ccc(CNC(=O)CSc2nc3n[nH]c(C)c3c(=N)n2-c2cccc(C)c2)cc1	CYP2C9 inhib 53.9, PLAP act 2.5, CYP2C19 inh 65.7
C=CCNC(=O)c1ccccc1NS(=O)(=O)c1ccccc1	CYP2C19 inh 67.8, CYP2C9 act 2.3
O=C(CN1CCCN(S(=O)(=O)c2ccc(Br)s2)CC1)Nc1ccc(Cl)cc1	CYP2C19 inh 88
O=C(NNC1=C(C(=O)C(F)(F)F)CCC1)c1cccc(Cl)c1	CYP2C9 inhib 91, PLAP act 2

High-throughput results deposited in PubChem by Sanford-Burnham Center for Chemical Genomics.
